# Results filed as inconclusive are left out. Values without a mark were called inactive. Activity calls are given as the source filed them. Unless noted, the call rests on the fitted dose curve; in most records, active means well fitted inhibition curve with a large enough effect; inconclusive means small, poorly fitted or top-dose-only effect; inactive means no such curve, though single readings can be large or run the other way.
# Biological target: Mitogen-activated protein kinase 10 (Mus musculus) (UniProt Q61831)
# Assay: JNK3 AlphaScreen Assay (AID 530; active means well fitted curve in either direction with a large enough effect, not every such curve was filed as active;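 further: kinase came from lysate of stimulated human HepG2 cells; signal reports phosphorylation of biotinylated GST-cJun 1-79 at Ser73 with 10 µM ATP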)
# Settings: JNK3 lysate, c-Jun phosphorylation; series mostly up to 57.1 µM; activity change, negative = inhibition: at the top concentration
# In short: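 Compound titrations were preincubated 15 minutes at room temperature with substrate, antibody and pre-activated JNK3-containing HepG2 lysate. Reactions were started with 10 uM ATP and stopped with EDTA-containing bead buffer for AlphaScreen detection.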
# On the % scale 0 is the no-effect control and ±100 the full control effect.
row,Compound,"activity change, negative = inhibition [%]"
1,COCCN(CCOC)c1nc(C)nc2c1nc(-c1ccccc1)n2CCN1CCOCC1,-6.59
2,Cc1nc(NCc2ccccc2)c2nc(-c3ccccc3)n(CCCN(C)C)c2n1,-2.86
3,CCN1CCCC1Cn1c(-c2ccccc2)nc2c(NC3CCCCC3)nc(C)nc21 (configuration not stated),-5.87
4,Cc1nc(NC2CCCCC2)c2nc(-c3ccccc3)n(CCCN3CCCCC3C)c2n1 (configuration not stated),-2.83
5,CCCCNc1nc(C)nc2c1nc(-c1ccccc1)n2CCCN1CCCCC1C (configuration not stated),-5.24
6,CCCn1c(C)nc2c(N3CCCN(Cc4ccccc4)CC3)nc(C)nc21,-1.36
7,CCN1CCCC1Cn1c(-c2ccccc2)nc2c(NCc3ccccc3)nc(C)nc21 (configuration not stated),-7.21
8,CCCCNc1nc(C)nc2c1nc(-c1ccccc1)n2C1CCN(Cc2ccccc2)C1 (configuration not stated),-12.1
9,CCCn1c(C)nc2c(NCCN3CCCC3)nc(C)nc21,0.992
10,Cc1nc(NCc2ccccc2)c2nc(-c3ccccc3)n(C3CCN(Cc4ccccc4)C3)c2n1 (configuration not stated),-9.56
11,Cc1nc(NC2CCCCC2)c2nc(-c3ccccc3)n(CCN3CCCCC3)c2n1,-16.6
12,COCCNc1nc(C)nc2c1nc(-c1ccccc1)n2CCN1CCCCC1,-13.2
13,Cc1nc(N2CCOCC2)c2nc(-c3ccccc3)n(CCN3CCCCC3)c2n1,-8.24
14,CCCn1c(-c2ccc(F)cc2)nc2c(NCCCCN(CC)CC)nc(C)nc21,-1.6
15,CCN(CC)CCCCn1c(-c2ccccc2)nc2c(NCc3ccccc3)nc(C)nc21,-3.71
16,CCCn1c(-c2ccc(F)cc2)nc2c(NCCCN3CCOCC3)nc(C)nc21,-14.9
17,COCCN(CCOC)c1nc(C)nc2c1nc(-c1ccccc1)n2CCCN1CCCCC1C (configuration not stated),-0.494
18,CCCn1c(-c2ccc(F)cc2)nc2c(N3CCCN(Cc4ccccc4)CC3)nc(C)nc21,-9.72
19,CCN1CCCC1Cn1c(-c2ccccc2)nc2c(NCCOC)nc(C)nc21 (configuration not stated),-2.61
20,CCN(CC)CCCCn1c(-c2ccccc2)nc2c(N(CCOC)CCOC)nc(C)nc21,-9.91
21,Cc1nc(N2CCOCC2)c2nc(-c3ccccc3)n(CCCN3CCOCC3)c2n1,-0.542
22,Cc1nc(NCc2ccccc2)c2nc(-c3ccccc3)n(CCCN3CCCCC3C)c2n1 (configuration not stated),-22.8
23,CCCCNc1nc(C)nc2c1nc(-c1ccccc1)n2CC1CCCN1CC (configuration not stated),-7.61

# Biological target: Cytochrome P450 3A4 (Homo sapiens) (UniProt P08684)
# Sequence (P08684 whole entry, looked up): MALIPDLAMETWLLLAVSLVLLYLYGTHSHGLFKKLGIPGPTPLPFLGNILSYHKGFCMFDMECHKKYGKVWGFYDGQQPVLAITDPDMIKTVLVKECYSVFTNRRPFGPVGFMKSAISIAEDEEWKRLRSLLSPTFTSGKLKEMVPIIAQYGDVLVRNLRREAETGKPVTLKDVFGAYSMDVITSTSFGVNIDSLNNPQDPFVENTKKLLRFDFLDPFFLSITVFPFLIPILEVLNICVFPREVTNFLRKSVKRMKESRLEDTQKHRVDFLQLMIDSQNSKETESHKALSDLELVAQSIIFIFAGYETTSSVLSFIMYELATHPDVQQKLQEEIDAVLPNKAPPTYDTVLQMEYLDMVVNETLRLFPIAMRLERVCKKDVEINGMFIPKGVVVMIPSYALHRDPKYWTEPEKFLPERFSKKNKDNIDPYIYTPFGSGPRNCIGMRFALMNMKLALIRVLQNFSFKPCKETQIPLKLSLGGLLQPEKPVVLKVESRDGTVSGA
# Assay: qHTS Assay for Inhibitors and Substrates of Cytochrome P450 3A4 (AID 884); further: nearly all actives have a fitted effect of over 50% in size; further: potency means the concentration at half of the fitted maximal effect
# Settings: recombinant CYP3A4, Luciferin-PPXE luminescence; series mostly up to 57.1 µM; activity change, negative = inhibition: at the top concentration
# In short: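 20 nM human CYP3A4 with 25 uM Luciferin-PPXE (at KM) in 200 mM KPO4, preincubated 10 min with compound; NADPH regeneration started a 60 min RT reaction. Luciferin detected by luminescence, normalized to 57 uM ketoconazole as full inhibition.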
Compound,Potency,"activity change, negative = inhibition [%]"
CCCn1c(-c2ccc(F)cc2)nc2c(NCCN3CCOCC3)nc(C)nc21,7.94 µM (active),
CCCn1c(-c2ccc(F)cc2)nc2c(NCCN3CCSCC3)nc(C)nc21,20 µM (active),
CCCCNc1nc(C)nc2c1nc(-c1ccccc1)n2CCN1CCCCC1,3.16 µM (active),
Cc1nc(Nc2ccccc2)c2nc(-c3ccccc3)n(CCN3CCOCC3)c2n1,1.58 µM (active),
Cc1nc(NCc2ccccc2)c2nc(-c3ccccc3)n(CC(C)(C)CN(C)C)c2n1,3.98 µM (active),
CCCCNc1nc(C)nc2c1nc(-c1ccccc1)n2CCN1CCCC1,12.6 µM (active),
Cc1nc(NC2CCCCC2)c2nc(-c3ccccc3)n(C(C)CN(C)C)c2n1 (configuration not stated),12.6 µM (active),
CCCn1c(-c2ccc(F)cc2)nc2c(NC(C)CCCN(CC)CC)nc(C)nc21 (configuration not stated),10 µM (active),
CCCn1c(-c2ccc(F)cc2)nc2c(N3CCN(CCC(=O)OCC)CC3)nc(C)nc21,12.6 µM (active),
Cc1nc(NCc2ccccc2)c2nc(-c3ccccc3)n(CCCN3CCOCC3)c2n1,3.98 µM (active),
CCN(CC)CCCC(C)n1c(-c2ccccc2)nc2c(N(CCOC)CCOC)nc(C)nc21 (configuration not stated),10 µM (active),
COCCNc1nc(C)nc2c1nc(-c1ccccc1)n2C1CCN(Cc2ccccc2)C1 (configuration not stated),12.6 µM (active),
CCCn1c(-c2ccc(F)cc2)nc2c(NCC(C)(C)CN(C)C)nc(C)nc21,15.8 µM (active),
CCN(CC)CCCC(C)n1c(-c2ccccc2)nc2c(NC3CCCCC3)nc(C)nc21 (configuration not stated),12.6 µM (active),
Cc1nc(NCc2ccccc2)c2nc(-c3ccccc3)n(C(C)CN(C)C)c2n1 (configuration not stated),10 µM (active),
CCN1CCCC1Cn1c(-c2ccccc2)nc2c(N(CCOC)CCOC)nc(C)nc21 (configuration not stated),15.8 µM (active),
COCCN(CCOC)c1nc(C)nc2c1nc(-c1ccccc1)n2CCN1CCOCC1,1 µM (active),
Cc1nc(NCc2ccccc2)c2nc(-c3ccccc3)n(CCCN(C)C)c2n1,12.6 µM (active),
CCN1CCCC1Cn1c(-c2ccccc2)nc2c(NC3CCCCC3)nc(C)nc21 (configuration not stated),12.6 µM (active),
Cc1nc(NC2CCCCC2)c2nc(-c3ccccc3)n(CCCN3CCCCC3C)c2n1 (configuration not stated),10 µM (active),

Compound,Potency,"activity change, negative = inhibition [%]"
CCCCNc1nc(C)nc2c1nc(-c1ccccc1)n2CCCN1CCCCC1C (configuration not stated),6.31 µM (active),
CCCn1c(C)nc2c(N3CCCN(Cc4ccccc4)CC3)nc(C)nc21,7.94 µM (active),
CCN1CCCC1Cn1c(-c2ccccc2)nc2c(NCc3ccccc3)nc(C)nc21 (configuration not stated),5.01 µM (active),
CCCCNc1nc(C)nc2c1nc(-c1ccccc1)n2C1CCN(Cc2ccccc2)C1 (configuration not stated),7.94 µM (active),
CCCn1c(C)nc2c(NCCN3CCCC3)nc(C)nc21,,113
Cc1nc(NCc2ccccc2)c2nc(-c3ccccc3)n(C3CCN(Cc4ccccc4)C3)c2n1 (configuration not stated),3.98 µM (active),
Cc1nc(NC2CCCCC2)c2nc(-c3ccccc3)n(CCN3CCCCC3)c2n1,7.94 µM (active),
COCCNc1nc(C)nc2c1nc(-c1ccccc1)n2CCN1CCCCC1,10 µM (active),
Cc1nc(N2CCOCC2)c2nc(-c3ccccc3)n(CCN3CCCCC3)c2n1,2.51 µM (active),
CCCn1c(-c2ccc(F)cc2)nc2c(NCCCCN(CC)CC)nc(C)nc21,10 µM (active),
CCN(CC)CCCCn1c(-c2ccccc2)nc2c(NCc3ccccc3)nc(C)nc21,7.94 µM (active),
CCCn1c(-c2ccc(F)cc2)nc2c(NCCCN3CCOCC3)nc(C)nc21,5.01 µM (active),
COCCN(CCOC)c1nc(C)nc2c1nc(-c1ccccc1)n2CCCN1CCCCC1C (configuration not stated),12.6 µM (active),
CCCn1c(-c2ccc(F)cc2)nc2c(N3CCCN(Cc4ccccc4)CC3)nc(C)nc21,3.16 µM (active),
CCN1CCCC1Cn1c(-c2ccccc2)nc2c(NCCOC)nc(C)nc21 (configuration not stated),20 µM (active),
CCN(CC)CCCCn1c(-c2ccccc2)nc2c(N(CCOC)CCOC)nc(C)nc21,12.6 µM (active),
Cc1nc(N2CCOCC2)c2nc(-c3ccccc3)n(CCCN3CCOCC3)c2n1,15.8 µM (active),
Cc1nc(NCc2ccccc2)c2nc(-c3ccccc3)n(CCCN3CCCCC3C)c2n1 (configuration not stated),5.01 µM (active),
CCCCNc1nc(C)nc2c1nc(-c1ccccc1)n2CC1CCCN1CC (configuration not stated),3.98 µM (active),

# From PubChem BioAssay (NCATS)
